# Measured values taken from PubChem BioAssay (Tox21).
# Unmarked numbers belong to inactive results. Calls follow the shape of the dose curve; as a rule, active = well fitted curve in the direction sought with a large enough effect in the repeat runs; inconclusive = weak or mixed curves; inactive = flat fitted curve, though single readings scatter.
# Experiment: qHTS assay to test for compound auto fluorescence at 460 nm (blue) in HEK293 cells (AID 720678)
# Conditions: blue autofluorescence 405/460 nm; series mostly up to 91.3 µM; fluorescence, % of triamterene: at the top concentration
# Method in brief: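 After cell attachment (4-5 hr, 37C), compounds were pinned onto HEK293 monolayers in 10% dialyzed FBS medium. The blue channel (405/460 nm) was read following overnight culture. Equivalency was calculated against triamterene.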
# % is scaled to controls: 0 for no effect and ±100 for the full control effect.
row,SMILES,"fluorescence, % of triamterene"
1,Cc1cc(NS(=O)(=O)c2ccc(N)cc2)nc(C)n1,-0.204% [at 46 µM]
2,CN(C)C(=O)NC1(c2ccccc2)CCN(CCC[C@]2(c3ccc(Cl)c(Cl)c3)CCCN(C(=O)c3ccccc3)C2)CC1,-0.0808% [at 18.6 µM]
3,O=C(O)C(=O)Cc1c[nH]c2ccccc12,0.15%
4,CCCCNc1cc(C(=O)O)cc(S(N)(=O)=O)c1Oc1ccccc1,0.191% [at 18.6 µM]
5,CCCCOc1cc(C(=O)NCCN(CC)CC)c2ccccc2n1,-0.0164% [at 18.6 µM]
6,C[C@]12C(=O)OC(=O)[C@H]1[C@H]1C=C[C@@H]2C1,-0.238%
7,CCCCc1ccc2nc(NC(=O)OC)[nH]c2c1,-0.014% [at 18.6 µM]
8,CCC1(C)NC(=O)NC1=O (configuration not stated),-0.0273%
9,OCC(CBr)(CBr)CBr,-0.173%
10,NNS(=O)(=O)c1ccc(Oc2ccc(S(=O)(=O)NN)cc2)cc1,0.023%
11,C=CCCC=C,0.035% [at 95.7 µM]
12,COc1cc(N)c(Cl)cc1C(=O)NC1CCN(Cc2ccccc2)CC1,0.111% [at 18.6 µM]
13,CCOC(=O)C1CC(=O)C(=C(O)C2CC2)C(=O)C1 (configuration not stated),0.0206%
14,OCCN(CCO)c1ccccc1,0.0531%
15,CC(CNC1CCCCC1)OC(=O)c1ccccc1 (configuration not stated),0.0231% [at 18.6 µM]
16,C[C@@H](N)C(=O)O,-0.023% [at 46 µM]

row,SMILES,"fluorescence, % of triamterene"
1,ICCc1ccccc1,0.0557%
2,Cc1cccc(C)c1NC(=O)CN1CCCCCC1,-0.0733% [at 46 µM]
3,O=S(=O)(O)C(F)(F)F,-0.0526%
4,CCOC(=O)NCCC[Si](OCC)(OCC)OCC,-0.0097%
5,CCN(CC)CCNC(=O)COc1ccc(Cl)cc1,-0.117% [at 46 µM]
6,CCCN(CCC)C(=O)C(CCC(=O)O)NC(=O)c1ccccc1 (configuration not stated),5.73% [at 46 µM]
7,Cc1ccc([N+](=O)[O-])cc1Cl,0.0309% [at 95.7 µM]
8,CCC(=O)O[C@]1(C(=O)SCF)[C@H](C)C[C@H]2[C@@H]3C[C@H](F)C4=CC(=O)C=C[C@]4(C)[C@@]3(F)[C@@H](O)C[C@@]21C,0.0153% [at 18.6 µM]
9,CCCCNCCCC,0.548%
10,CC(=O)Nc1ccc(C)c(Cl)c1,0.109%
11,NCCCN1CCN(CCCN)CC1,-0.0502%
12,C=CCCCCCCCCO,0.0229%
13,O=C(C(Cl)Cl)N1CCOC12CCCCC2,0.247%
14,CC1(C)S[C@@H]2[C@H](NC(=O)C(C(=O)O)c3ccccc3)C(=O)N2[C@H]1C(=O)O (some centres not stated),-0.0865% [at 46 µM]
15,CCCCCCCCCC#N,-0.115%
16,CCc1nnc(NS(=O)(=O)c2ccc(N)cc2)s1,0.0031% [at 46 µM]
